Among all 2,400 compounds or so, about 1,400 (58%) were called active.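 Rule for the calls: active = inhibition of 30% or more at any tested dose; inconclusive = primary hits over the limit that were never retested; inactive = the rest.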 So high a share suggests a set chosen from earlier hits. The list shows a part of the results.
Test: coupled detection enzyme interference, dose response, artefact control for MgcRacGAP inhibitor project, biochemical, coupled enzyme counter-screen (AID 624351);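 note: signal is the ADP detection kit reading of free GDP without any GAP enzyme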;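 for inhibition: 0% = median positive control wells and 100% = median negative control wells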
Conditions: ADP Hunter coupled enzyme counter-screen, fluorescence, no MgcRacGAP; series mostly up to 80 µM; inhibition: at the top concentration

SMILES | inhibition | IC50
CCN(CC)c1ccc(NC(=O)c2ccc(Br)o2)cc1 | – | 29.2 µM (active)
CCOC(=O)c1c(C)n(-c2ccc(C)cc2)c2ccc(OCC(O)CNCC3CCCO3)cc12 (stereo unspecified) | 20.3% (inactive) | –
C#CCOCCOCCOCCNc1nc(N2CCN(C(=O)[C@H](CCCCN)n3cc(CN)nn3)CC2)nc(N2CCN(C(=O)[C@H](CCCCN)n3cc(CN)nn3)CC2)n1 | 3.07% (inactive) | –
COc1ccc(N=Nc2cc(OC)c(N)cc2OC)cc1 | – | 39.2 µM (active)
CC1=NN(C(N)=S)C(=O)C1N=Nc1ccc(O)cc1 (stereo unspecified) | – | 19.5 µM (active)
Nc1ccc2nc(Cc3ccccc3)[nH]c2c1 | – | 72.6 µM (active)
COc1cc(/C=N/NC(=O)CNC(=O)c2cccs2)ccc1O | – | 38.4 µM (active)
CCc1ccccc1NC(=S)NCC1CCN(c2ccc(OC)cc2)C1 (stereo unspecified) | – | 65.3 µM (active)
CN=c1scc(C)n1/N=C/c1cc(Br)c(O)c(Br)c1 | – | 69.6 µM (active)
CC(=O)NN1C(=O)/C(=C/c2ccc(Br)o2)SC1=S | -2.96% (inactive) | –
CCN1CCN(C(C)C(=O)NC2CCCCC2)CC1 (stereo unspecified) | 22.8% (inactive) | –
CCc1ccc(O)c(N=Cc2cccc(C)c2O)c1 | – | 50.5 µM (active)
CCN(CC)c1ccc(/C=N/NC(=O)c2ccoc2C)cc1 | 24.6% (inactive) | –
Cc1cc(C)nc(SCC(=O)c2ccc(O)c(O)c2)n1 | – | 38 µM (active)
N#Cc1ccccc1S(=O)(=O)N1CCN(C(=O)Cc2coc3cc(O)ccc23)CC1 | – | 33.6 µM (active)
COc1cc(/C=N/Nc2ccccn2)cc(OC)c1O | – | 28.6 µM (active)
Cc1ccnc(Nc2nc(-c3ccc(O)c(O)c3)cs2)c1 | – | 61 µM (active)
COc1cc(/C=C(\C#N)C(=O)c2c[nH]c3ccccc23)cc(OC)c1O | – | 51.3 µM (active)
Cc1ccc(C)n1/N=C1/NC(=O)CS1 | -5.01% [at 10 µM] (inactive) | –
COc1cc(/C=C/C(=O)OCC(=O)N2CCC(Cc3ccccc3)CC2)ccc1O | – | 49.4 µM (active)
O=S(=O)(O)c1cc(O)c(N=Nc2ccc(O)cc2O)c2ccccc12 | – | 30.7 µM (active)
COc1cc(CNCc2ccccc2C(F)(F)F)cc(OC)c1 | 8.66% (inactive) | –
CCN1CCN(CC(=O)Nc2nc3ccc(OC)cc3s2)CC1 | 24.5% (inactive) | –
COc1ccc(OC)c2c(C)c(C)[nH]c12 | – | 28.7 µM (active)

SMILES | inhibition | IC50
Oc1ccc(/C=N/Nc2cc(N3CCOCC3)nc(N3CCOCC3)n2)cc1O | – | 75.5 µM (active)
Nc1ccc2cc3[nH]c4cc(N)ccc4c3nc2c1 | -9.55% (inactive) | –
Nc1ccc2nc(CCCCc3nc4ccccc4[nH]3)[nH]c2c1 | – | 59.4 µM (active)
O=C(c1cccs1)N1CCN(Cc2ccncc2)CC1 | 21.7% (inactive) | –
NC(=O)N/N=C/c1ccc(N2CCOCC2)s1 | – | 45.8 µM (active)
N#CC1=C(S)N(c2ccc(F)cc2)C(c2ccco2)NC1=O (stereo unspecified) | -0.4% (inactive) | –
O=C(CCCC(=O)c1ccccc1)Nc1ccc(O)cc1 | – | 18.2 µM (active)
O=C(CCCCCNC(=O)c1ccccc1)N/N=C/c1ccc(O)cc1O | – | 71 µM (active)
Cc1ccc(C)c(OCC(O)CN2CCC(C)CC2)c1C (stereo unspecified) | 12.6% (inactive) | –
COc1ccc(CN2CCN(CCCCOc3ccc(Cl)cc3)CC2)c(OC)c1OC | 27.7% (inactive) | –
C=CCN=c1scc(C)n1/N=C/c1ccc(O)c(O)c1 | – | 15.4 µM (active)
CCN(CC)c1ccc(C(=C2C=CC(=[N+](CC)CC)C=C2)c2ccc(N(CC)CC)cc2)cc1 | – | 45.3 µM (active)
CCCCN(C)CCNC(=O)CSCc1ccc(C)cc1 | 15.9% (inactive) | –
O=C(Nc1ccc(O)cc1)c1cc2n(n1)C(C(F)(F)F)CC(c1ccco1)N2 (stereo unspecified) | – | 28.7 µM (active)
COc1cc(/C=N/NC(=O)C2CCN(CC(O)COCc3ccccc3)CC2)ccc1O (stereo unspecified) | – | 34.1 µM (active)
C#CCOCCOCCOCCNc1nc(N2CCN(C(=O)[C@H](CCCCN)n3cc([C@@H](N)CC(C)C)nn3)CC2)nc(N2CCN(C(=O)[C@H](CCCCN)n3cc([C@@H](N)CC(C)C)nn3)CC2)n1 | 2.16% (inactive) | –
Oc1ccc(C2=Nn3c(nnc3-c3ccco3)SC2)cc1O | – | 14.2 µM (active)
COc1cccc(CNCc2ccco2)c1O | 14.1% (inactive) | –
COc1cc(CC(=O)OCC(=O)Nc2ccc(N(C)C)cc2)cc(OC)c1OC | – | 68 µM (active)
COc1cc(/C=N/N=C2\CC3CCC2(C)C3(C)C)ccc1O (stereo unspecified) | – | 45.7 µM (active)
CCN(CC)CCC(=O)N1C/C(=C/c2ccccc2)C(=O)/C(=C\c2ccccc2)C1 | -0.82% (inactive) | –
O=C(c1cccc(F)c1)N1CCN(C2CCCCC2)CC1 | 18.3% (inactive) | –
OCCN(C=NC1=NN(c2cccc(C(F)(F)F)c2)CC1)CCO | – | 42.2 µM (active)
Oc1ccc(/C=N/NC2=NCCCCC2)c(O)c1 | – | 67.6 µM (active)

SMILES | inhibition | IC50
CC(C)c1ccc(NC(=O)CNCC(c2ccccc2)N(C)C)cc1 (stereo unspecified) | 18.8% (inactive) | –
O=C1c2cccc(NCCNCCO)c2C(=O)c2cccc(NCCNCCO)c21 | 15.9% (inactive) | –
CSc1sccc1/C=C(/C#N)C(=O)c1ccco1 | 3.74% (inactive) | –
CCOC(=O)C1CCN(C2=NC(=O)/C(=C/c3ccc(O)cc3)S2)CC1 | – | 22.2 µM (active)
O=C(c1cccc(F)c1)N1CCN(Cc2cccc(Br)c2)CC1 | 15.5% (inactive) | –
O=C(c1cccnc1)N1CCN(Cc2cccc(Br)c2)CC1 | 0.22% (inactive) | –
Cc1ccc(CCC(=O)Nc2ccc(N(C)C)cc2)o1 | – | 57.5 µM (active)
COc1cc(/C=N/n2nnnc2N)ccc1O | – | 18.4 µM (active)
CCCCN(CCCC)CCNC(=O)CSCc1ccc(C)cc1 | 19.8% (inactive) | –
COc1cccc(CNCc2ccccc2Br)c1OC | 12.1% (inactive) | –
COc1cc(/C=N/NC(=O)CCN2CCCCC2)ccc1O | – | 34.3 µM (active)
COc1ccccc1CNCC(=O)Nc1ccccc1-n1cccc1 | 8.83% (inactive) | –
Cc1cc(C)n(CCC(=O)N/N=C/c2ccc(O)cc2)n1 | – | 74.1 µM (active)
NCC[C@H](O)C(=O)N[C@@H]1C[C@H](N)[C@@H](O[C@H]2O[C@H](CN)[C@@H](O)[C@H](O)[C@H]2O)[C@H](O)[C@H]1O[C@H]1O[C@H](CO)[C@@H](O)[C@H](N)[C@H]1O | 0.86% (inactive) | –
COc1ccc(CNc2ccc(N3CCN(C(C)=O)CC3)cc2)cc1OC | – | 15.1 µM (active)
COc1cc(/C=N/n2c(-c3cc(C)[nH]n3)n[nH]c2=S)cc(OC)c1OC | – | 61 µM (active)
COc1ccc(C(C#N)=C2C=CC(=NO)C=C2)cc1 | – | 57.4 µM (active)
C(=N\N1CCOCC1)/c1nc(-c2ccccc2)n2ccccc12 | – | 25.7 µM (active)
COc1cc(/C=C(/NC(=O)c2ccccc2)C(=O)Nc2ccc(O)cc2)c([N+](=O)[O-])cc1OC | – | 58 µM (active)
O=[N+]([O-])c1ccccc1OCCNCc1ccccc1 | -0.42% (inactive) | –
O=C(CCn1cnc2ccccc21)N/N=C/c1ccc(O)cc1 | – | 57.4 µM (active)
COc1cc(/C=N/NC(=O)c2ccoc2C)ccc1O | – | 32.2 µM (active)
Cc1cc(Cl)cc2sc(=S)[nH]c12 | – | 81.5 µM (active)
